# Only a selection was taken, and hits are over-represented in it overall.
# AMA1 RON2 block = disrupts binding of P. falciparum AMA1 to RON2; AID 720542; Potency, µM (titrated, usually from 58.2 µM), inactives show top-dose activity change, negative = inhibition, hits mostly inhibitors; 0.2% of 360,000 active; AlphaScreen AMA1-biotinylated RON2 peptide binding; active means well fitted inhibition curve with a large enough effect; inconclusive means small, poorly fitted or top-dose-only effect; inactive means no such curve, though single readings can be large or run the other way;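 further: potency means the concentration at half of the fitted maximal effect; 0% = vehicle wells and -100% = peptide control; nearly all actives have a fitted effect of over 45% in size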
#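 AMA1 (3D7) with his tag at 25 nM final met compounds first, then biotinylated RON2 peptide at 25 nM; detection used donor plus acceptor beads, 10 µg/mL apiece, read by AlphaScreen after 30 min at room temperature.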
# Marburg entry inh = blocks Marburg virus binding to or entry into cells; Marburg virus pseudotyped entry inhibition, cell reporter; Potency, µM (top dose mostly 37.8 µM), for inactives: at the highest dose activity change, negative = inhibition, hits mostly inhibitors; 1.8% of 300,000 active; calls by dose curve; tested in HEK293 cells; further: potency means the concentration at half of the fitted maximal effect; on the % scale 0 is the no-effect control and ±100 the full control effect
# Shiga inhibitor = blocks Shiga toxin action in Vero cells; 9.2% of 290,000 active; inhibition, % at 38.7 µM; AID 2315; Vero cells, Shiga toxin protein synthesis inhibition reporter; in the data active means inhibition mostly above about 28%, no sharp cut-off; inactive means mostly below about 43%; further: 0% is about no effect
# Lassa entry inh = inhibitors of Lassa virus binding or cell entry. Lassa virus pseudotype entry inhibition, cell reporter. Potency, µM (doses to about 37.9 µM), for inactives: top-dose activity change, negative = inhibition, most hits filed as inhibitors. 1.2% of 300,000 active; calls by dose curve; tested in HEK293 cells; further: potency means the concentration at half of the fitted maximal effect; on the % scale 0 is the no-effect control and ±100 the full control effect; nearly all actives have a fitted effect of over 50% in size
# CHX counter = counter-screen hit for Shiga toxin inhibitors, cycloheximide; max response, %; cell reporter, cycloheximide protein synthesis inhibition counterscreen; AID 2314; 12% of 300,000 active; in the data active means max response mostly above about 13%, no sharp cut-off; inactive means mostly below about 14%; further: read at 38.3 µM for the half of the compounds with a filed dose; 0% is about no effect
# Starred values were filed as active, the others as inactive; u = inconclusive; x = not tested or not shown; ! = a repeat was not active; [ ] = another dose, or the depositor's remark.
SMILES,AMA1 RON2 block,Marburg entry inh,Shiga inhibitor,Lassa entry inh,CHX counter
O=C(Nc1nnc(SCc2cccc(F)c2)s1)c1ccco1,3%,x,20,x,3
O=c1oc(-c2ccccc2)nc2sc3c(c12)CCC3,-18%,-2%,70*,u,70*
CCN(CC)c1ccc(CNc2ccc3c(c2)ncn3C(C)(C)C)cc1,28µM*,u,-3,12%[46.1 µM],7
CCCCCOc1ccc(OC(=O)c2ccncc2)cc1,9%,u,9,u,-4
Cc1ccc(-c2onc3ccc(C4OCCO4)cc23)cc1,1%,19%[46.1 µM],71*,-18%,14*
CCOc1ccc(-c2nonc2NC(=O)c2oc3ccc(F)cc3c2C)cc1,x,u,x,-5%[46.1 µM],x
O=C(Nc1ccc(C(=O)N2CCOCC2)cc1)C1CC1,11%,x,x,x,x
O=C(NC1CCCCC1)c1ccc(-c2ccccc2[N+](=O)[O-])o1,-4%,u,105*,-19%[46.1 µM],44*
Nc1n[nH]c(-c2ccc(F)cc2)n1,u,7%,13,16%,8
Cc1ccccc1C(=O)c1c[nH]c(C(=O)NCCc2ccccn2)c1,5%,14%[46.1 µM],13,-1%,12
O=C(CSCc1ccc(F)cc1)Nc1ccc(F)cc1,1%,-1%,19,2%,17
COc1ccc(-n2nc(C(=O)N3CCN(c4cccc(C)c4)C(C)C3)c3c4ccccc4n(C)c3c2=O)cc1Cl (stereo not given),x,3%[46.1 µM],x,24%[46.1 µM],x
Cc1cc2c(cc1C)C(c1cccc([N+](=O)[O-])c1)CC(=O)N2 (stereo not given),-3%,4.5µM*,-25,u,-3
CCn1c(SCC#N)nc2ccccc2c1=O,13%,x,-8,x,1
CC(=O)c1cccc(NC(=O)N2CCCc3ccccc32)c1,6%,u,58,6%,21*
COc1ccc(OC)c(Cc2nnc(CCC(=O)N3CCCCCC3)o2)c1,-6%,u,-11,12%[46.1 µM],-3
COc1ncccc1-c1nnn(-c2ccccc2Br)n1,-9%,x,x,x,x
Cc1cccc(C)c1OCC(O)Cn1nnc2ccccc21 (stereo not given),3%,-4%,7,12%,16*
CC(C)(C)NCC(O)COc1ccccc1C(C)(C)C (stereo not given),-6%,u,-14,u,-5
O=C(/C=C/c1c(F)cccc1Cl)N1CCc2ccccc2C1,-1%,u,x,u,14*
Brc1ccc(-c2csc(NC3=NCCCCC3)n2)cc1,u,10%[46.1 µM],36,1%,24*
CCOc1cc(/C=N/NC(=O)Nc2ccccc2)ccc1O,44%,u,72*,u,37*
COc1ccccc1NS(=O)(=O)c1ccc2c(c1)NC(=O)C(C)S2 (stereo not given),-5%,x,14,x,23*
COCCSc1nnc(NC(=O)C(C)(C)C)s1,-13%,-1%,111*,u,59*
COc1cc(NC(=S)NC(=O)c2cccs2)ccc1NC(=O)C(C)C,108%,x,56*,x,23*
SMILES,AMA1 RON2 block,Marburg entry inh,Shiga inhibitor,Lassa entry inh,CHX counter
CCOC(=O)CC1C(=O)NCCN1C(=O)Nc1ccc(Cl)cc1 (stereo not given),-5%,18%,-1,15%,2
O=C1CCSC2(C(=O)N(Cc3ccc(F)cc3)c3ccccc32)N1c1ccc(Cl)cc1 (stereo not given),x,x,x,4%[46.1 µM],x
COc1ccc(Oc2cc(C)c3ccccc3n2)cc1,-3%,8%,69*,19%,34
CN(Cc1nc2ccccc2[nH]1)Cc1nc(CC2CC2)no1,16%,x,31,x,16*
CC(=O)c1cccc(NC(=O)c2c(N3CCCC3=O)c3cc(F)ccc3n2C)c1,x,x,x,-12%[46.1 µM],x
CCC(=O)N(C)C[C@@H]1Oc2ncc(Br)cc2C(=O)N([C@H](C)CO)C[C@H]1C,6%,x,x,x,x
CCOc1cc(/C=N/NC(=O)c2cc(C)n(-c3ccc(F)cc3)c2C)ccc1O,48%,x,87*,x,22*
Cn1c(SCC(=O)c2ccccc2)nnc1-c1ccc(O)cc1,3%,11%,68*,12%,35*
Cc1ccc(-c2nc3ccccc3nc2NN)cc1,32%,x,53*,x,41*
O=C(Cc1cccs1)NCc1ccc(Cl)cc1Cl,-6%,-2%[46.1 µM],104*,-4%[46.1 µM],42*
Cc1ccc(/C=C2\SC(=S)N(CCCC(=O)Nc3ccccn3)C2=O)cc1,-1%,u,-27,2.2µM*,-5
COc1cc(/C=C/c2ccc3cccc(O)c3n2)cc(OC)c1OC,103%,u,63*,u,33*
NC(=S)Nc1cccc2cc3ccccc3cc12,54%,12%,78*,23%,43*
CC(=O)c1ccc(OC(C)c2nc3ccccc3s2)cc1 (stereo not given),5%,7%[46.1 µM],75*,-22%,30*
N#Cc1ccsc1NC(=O)COc1ccc(-c2nnco2)cc1,4%,28%,99*,23%,35*
CCCCNC(=O)C1(C)CCN1C(=O)c1ccc2ccccc2n1 (stereo not given),-3%,x,x,x,x
COc1ccc(CCNCC2CCCO2)cc1 (stereo not given),-17%,x,24*,x,18*
Cc1cccc(CN2CCCC(C(=O)Nc3ccc(-c4cscn4)cc3)C2)c1 (stereo not given),-9%,u,-7,u,12
Cc1cn([C@H]2C[C@H](O)[C@@H](CNCc3cccn3-c3nccs3)O2)c(=O)[nH]c1=O,15%,x,x,x,x
O=S(=O)(Nc1ccc(N=Nc2ccccc2)cc1)c1ccccc1,-19%,11%,-5,2%,-2
COc1cccc(NC(=O)Nc2ccccc2C(N)=O)c1,17%,u,35,11%[46.1 µM],27*
Cc1ccc(NC(=O)CSc2ccc(-c3cccs3)nn2)cc1Cl,x,x,x,11%[46.1 µM],x
CCCC(=O)Nc1nnc(SCC(=O)N2CCCCC2)s1,-3%,0%[46.1 µM],-4,x,-4
COc1cc(OC)c2ccc(=O)oc2c1C(CC(=O)N1CCCC1)c1ccc(N(C)C)cc1 (stereo not given),-15%,x,30,x,22*!
COc1cc(OC)cc(C(=O)N2CCCc3ccccc32)c1,-1%,-11%,85,-12%,24*
Cc1c(OCc2ccccc2)cccc1OCc1ccccc1,172%,39%,18,-3%,21*
O=C(NC(=S)Nc1ccccc1Br)C1CCC1,-8%,-16%[46.1 µM],50*,u,43*
COc1cc(C(=O)NCC(=O)Nc2c(C)cccc2C)ccc1OCc1ccccc1,6%,u,x,1%,x
O=C1c2ccccc2S(=O)(=O)N1Cc1nc2ccccc2s1,0%,u,-23,1µM*,-3
